# Test results from PubChem BioAssay (EPA / NIEHS).
# Inconclusive results are not listed. The source made the active and inactive calls. How the source made its calls: active means hit-call score of the fitted dose curve at least 0.9, where 1 is the maximum; inconclusive means response in the unintended direction; inactive means score below 0.9.
# Biological target: Glucocorticoid receptor (Homo sapiens) (UniProt P04150)
# Assay: NVS_NR_hGR: NovaScreen (NVS) Nuclear Receptor Binding Assay for human Glucocorticoid Receptor (GR) (AID 2283363);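 on AC50: activity is loss of specific radioligand binding signal relative to DMSO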
# Summary of the method: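 Compounds first tested in duplicate at 25 uM, actives followed up in concentration series. Binding to extracted GR protein measured as competitive radioligand displacement, filter scintillation read 16 h post-dosing, normalised to DMSO.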
# Sequence of Glucocorticoid receptor (Homo sapiens) (P04150 whole entry, looked up): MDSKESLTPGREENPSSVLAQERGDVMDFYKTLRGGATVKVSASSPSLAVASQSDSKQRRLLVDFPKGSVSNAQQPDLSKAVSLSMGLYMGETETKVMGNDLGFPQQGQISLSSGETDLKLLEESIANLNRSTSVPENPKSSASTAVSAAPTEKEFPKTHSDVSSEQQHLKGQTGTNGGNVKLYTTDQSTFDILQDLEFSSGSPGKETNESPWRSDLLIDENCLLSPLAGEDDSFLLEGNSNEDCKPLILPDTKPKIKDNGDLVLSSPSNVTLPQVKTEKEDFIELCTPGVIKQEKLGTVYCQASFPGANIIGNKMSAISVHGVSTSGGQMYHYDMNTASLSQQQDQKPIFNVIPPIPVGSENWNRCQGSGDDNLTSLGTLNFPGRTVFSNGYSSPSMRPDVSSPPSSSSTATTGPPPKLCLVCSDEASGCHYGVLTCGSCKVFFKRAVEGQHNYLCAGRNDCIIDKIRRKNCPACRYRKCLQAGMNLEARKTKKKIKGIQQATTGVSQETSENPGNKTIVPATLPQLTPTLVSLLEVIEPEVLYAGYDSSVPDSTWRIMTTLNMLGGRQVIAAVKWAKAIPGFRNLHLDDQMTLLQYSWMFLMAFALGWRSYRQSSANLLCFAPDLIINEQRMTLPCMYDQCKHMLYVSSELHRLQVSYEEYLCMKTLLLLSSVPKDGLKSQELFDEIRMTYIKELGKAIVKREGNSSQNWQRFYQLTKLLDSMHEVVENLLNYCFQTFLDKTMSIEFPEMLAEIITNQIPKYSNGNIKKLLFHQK
SMILES,AC50,outcome
CCCCC(CC)COC(=O)c1ccc(O)cc1 (stereo not given),3.11 µM (active),–
CCCCCCCCC=CCCCCCCCC1=NCCN1CCO,5.02 µM (active),–
CCOc1ccc(NC(=O)CC(C)=O)cc1,1.99 µM (active),–
CCC(=O)O[C@@H]1C[C@H]2CC[C@]1(C)C2(C)C,–,inactive
COc1ccc(N=Nc2cc(C)c(N=Nc3ccc(S(=O)(=O)O)cc3)cc2OC)cc1,1.91 µM (active),–
CCC(C)c1cc([N+](=O)[O-])cc([N+](=O)[O-])c1OC(=O)OC(C)C (stereo not given),5.81 µM (active),–
CCCCCCCCCCCCCCN(CCO)CCO,8.13 µM (active),–
CCOc1ccc(N=Nc2ccc(C=Cc3ccc(N=Nc4ccc(OCC)cc4)cc3S(=O)(=O)O)c(S(=O)(=O)O)c2)cc1,3.4 µM (active),–
Oc1c(Cl)cc(Cl)c(Cl)c1Cc1c(O)c(Cl)cc(Cl)c1Cl,4.34 µM (active),–
CCCCCCCCc1ccc(S(=O)(=O)O)cc1,17 µM (active),–
[O-]n1ccccc1=S.[O-]n1ccccc1=S.[Zn+2],0.776 µM (active),–
Cc1ccc(S(=O)(=O)Oc2ccc(N=Nc3ccc(-c4ccc(N=Nc5c(O)ccc6cc(S(=O)(=O)O)cc(S(=O)(=O)O)c56)c(C)c4)cc3C)cc2)cc1,0.548 µM (active),–
Cc1ccc(S(N)(=O)=O)cc1,–,inactive
C=C1CC[C@H](O)C/C1=C/C=C1\CCC[C@]2(C)[C@@H]([C@H](C)/C=C/[C@H](C)C(C)C)CC[C@@H]12,25 µM (active),–
Nc1ccc2cc(S(=O)(=O)O)cc(O)c2c1N=Nc1ccccc1C(F)(F)F,5.65 µM (active),–
